Source: PubChem BioAssay (NCI)
The panel holds about 83,000 compounds, 20% with a hit somewhere; the sample as a whole holds those more often.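 Step 1: grow cells in 96-well plates. Step 2: add test compound at a single concentration. Step 3: incubate 48 h. Step 4: record percent growth.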 Values without a mark were called inactive. Active and inactive are the calls of the source. Rule for the calls: active = growth percent below 10; inactive = the rest.

What was measured:
Assay in all cases: NCI-60 one-dose screen, 48 h (100 = growth as untreated, 0 = no growth, -100 = all killed)
Conditions in all cases: 10 µM unless noted
NCI-H226 lung = system: NCI-H226 lung
NCI-H322M lung = system: NCI-H322M lung
HOP-62 NSCLC = system: HOP-62 NSCLC
NCI-H460 lung = system: NCI-H460 lung
NCI-H522 lung = system: NCI-H522 lung
A549/ATCC NSCLC = system: A549/ATCC NSCLC
786-0 renal = system: 786-0 renal
COLO 205 colon = system: COLO 205 colon
DU-145 prostate = system: DU-145 prostate
K-562 leukemia = system: K-562 leukemia
MALME-3M melanoma = system: MALME-3M melanoma
MDA-MB-231 breast = system: MDA-MB-231 breast
RXF 393 renal = system: RXF 393 renal
SF-268 CNS = system: SF-268 CNS
SF-295 CNS = system: SF-295 CNS
SF-539 CNS = system: SF-539 CNS
UACC-257 melanoma = system: UACC-257 melanoma
M14 melanoma = system: M14 melanoma
HOP-92 NSCLC = system: HOP-92 NSCLC

SMILES | growth (NCI-H226 lung) | growth (NCI-H322M lung) | growth (HOP-62 NSCLC) | growth (NCI-H460 lung) | growth (NCI-H522 lung) | growth (A549/ATCC NSCLC) | growth (786-0 renal) | growth (COLO 205 colon) | growth (DU-145 prostate) | growth (K-562 leukemia) | growth (MALME-3M melanoma) | growth (MDA-MB-231 breast) | growth (RXF 393 renal) | growth (SF-268 CNS) | growth (SF-295 CNS) | growth (SF-539 CNS) | growth (UACC-257 melanoma) | growth (M14 melanoma) | growth (HOP-92 NSCLC)
Cc1cc(C)cc(NC(=O)Cn2cc(COn3nnc4ccccc43)nn2)c1 | 101% | 99.3% | 115% | 114% | 95.6% | 107% | 101% | 117% | 111% | 102% | 108% | 106% | 122% | 116% | 110% | 99.6% | 101% | 106% | 
COc1cc2c(c(OC)c1OC)C(=O)CC(c1cccc(NC(=O)c3cc(NC(=O)[C@H](C)N)ccc3Cl)c1)O2 (some centres undefined) | 48.9% | 81.2% | 79.1% | 51.4% | 1.34% (active) | 56% | 45% | 74.5% | 36% | 9.72% (active) | 45.5% | 52.5% | 32.1% | 50.5% | 110% | 44.3% | 62.9% | 44.3% | 
COc1cc2oc(-c3cccc(NC(=O)[C@H](CC(N)=O)NC(=O)OC(C)(C)C)c3)cc(=O)c2c(OC)c1OC | 92.7% |  | 104% | 89.1% | 73.7% | 95% | 88.2% | 109% | 97.1% | 77.1% | 107% | 97.7% | 69.4% | 90.2% | 103% | 78% | 112% | 115% | 
Cc1cccc(Nc2nc3ccccc3nc2/C=C/c2ccc(F)cc2)c1 | 95.2% | 95.5% |  | 95.4% | 79.4% | 91.2% | 97.3% | 106% | 101% | 86.5% | 109% | 97.1% | 98% | 91% | 107% | 102% | 94.5% | 93.3% | 84.5%
C#CCOc1ccc(/C=N/Nc2nc(-c3cc4cc(Br)ccc4oc3=O)cs2)cc1OC | 29.8% | 77.8% |  | 43.4% | 34.3% | 49.5% | 50.8% | 88.1% | 69.1% | 58% | 59.4% | 36.3% | 58.1% | 59.6% | 24.2% | 25.1% | 86.4% | 79.4% | 45.5%
CC1=C(C(=O)c2ccccc2)C(c2cccc3ccccc23)n2c(nc3ccccc32)N1 (centres undefined) | 50% | 87.5% |  | 87% | 66.5% | 40.8% | 70.6% | 65.3% | 67.3% | 39.3% | 57.4% |  | 76.4% | 60.1% | 76.9% | 1.2% (active) | 84% | 73.5% | 
C#CCOc1ccc(/C=N/Nc2nc(-c3ccc(F)cc3)cs2)cc1OC | 54.1% | 83.1% | 86.9% |  | 46.9% | 72.9% | 84.4% | 68.9% | 89% | 25% | 86.3% | 73.5% | 24% | 84.8% | 79.2% | 70.6% | 63.7% | 61.3% | 34.2%
COc1ccc(/C=C/c2nc3ccccc3nc2Nc2cccc(C)c2)cc1 | 93.1% |  | 92.7% | 101% | 83% | 106% | 97.4% | 105% | 108% | 84.2% | 115% | 88.5% | 109% | 96.8% | 127% | 103% | 112% | 99.6% | 99.3%
O=C(NN1C(=O)/C(=C/C=C/c2ccc([N+](=O)[O-])o2)SC1=S)c1ccc(Cl)cc1 | -97.1% (active) | -100% (active) | -98.8% (active) | -72.7% (active) | -88.8% (active) | -86.7% (active) | -82.3% (active) | -94.8% (active) | -100% (active) | 3.88% (active) | -96% (active) | -97.5% (active) | -92.1% (active) | -86.4% (active) | -91.9% (active) | -95.2% (active) | -93.3% (active) | -68.7% (active) | 
O=C(c1ccccc1)c1ccc2nc(-c3ccc(F)cc3)[nH]c2c1 | 25.4% | 97.2% | 83.5% | 51.4% | -59.7% (active) | 82.2% | 39% | 85.8% | 74.9% | 20.9% | 73% | 42.2% | 49.2% | 47.7% | 97.1% | 50.6% | 68.5% | 54.4% | 
Cc1ccc(C(=O)C(c2c[nH]c3ccccc23)c2c[nH]c3ccccc23)cc1 | 38.9% |  | 89.9% | -6.44% (active) | -1.59% (active) | 49% | 32% | -45.7% (active) | 4.62% (active) | 5.78% (active) | 72.6% | 24.2% | 34% | 51.5% | 81.9% | 70.4% | 76.6% | 33.9% | 89.9%
C#C[C@]1(O)CC[C@H]2[C@@H]3CC=C4c5sc(-c6ccc([N+](=O)[O-])cc6)nc5CC[C@]4(C)[C@H]3CC[C@@]21C | 71.6% | 25.5% | 23.5% |  | -5.59% (active) | 29.6% | 18.3% | -70% (active) | 6.96% (active) | 5.27% (active) | -28.9% (active) | -23.5% (active) | -21.7% (active) | 44.5% | -41.3% (active) | -49% (active) | 32.7% | -53.7% (active) | 42.9%
COc1cc(-c2nc3ccc(C)cc3[nH]2)ccc1OCc1nnc(-c2ccc(Br)cc2)o1 | 57.5% | 65.6% |  | 31.3% | 8.24% (active) | 49.8% | -50.8% (active) | 3.01% (active) | 58.3% | 3.01% (active) | 45% | 12.9% | 25.2% | 54.8% | -54.1% (active) | -82.7% (active) | -15.4% (active) | 31.2% | 18.8%
COc1c(F)ccc(C(=O)Nc2ccc3nc(NC(=O)C4CCCN(S(=O)(=O)c5ccc(Br)s5)C4)sc3c2)c1F (centres undefined) | 75.1% | 97.9% | 104% | 86.5% | 74.2% | 79.7% | 61.5% | 101% | 88% | 68.9% | 88.9% | 81.6% | 36.1% | 64.1% | 69.3% | 78% | 88.7% | 89.7% | 
COc1c(F)ccc(C(=O)Nc2ccc3nc(NC(=O)C4CCCN(S(=O)(=O)c5ccc(C(F)(F)F)cc5)C4)sc3c2)c1F (centres undefined) | 81.3% | 91.9% | 94.6% | 78% | 76% | 75.3% | 62.9% | 84.2% | 88% | 64.6% | 89% | 81.3% | 9.04% (active) | 68% | 74.7% | 68.4% | 86.3% | 79.3% | 
O=C1Nc2cc(Cl)ccc2/C1=C/c1cccc(OCc2ccccn2)c1 | 38.6% |  | 17.4% | 13.9% | -42.4% (active) | 37.5% | 10.8% | 51.7% | 9.98% (active) | 4.79% (active) | 36.4% |  | -3.29% (active) | 13.1% | 13.6% | -48.2% (active) | 44.4% | -9.46% (active) | -3.65% (active)
Cn1cc(-c2cc3nc(-c4cn(C)c5ncccc45)cc(N)n3n2)c2ccccc21 | -21.6% (active) | 37% | -13.6% (active) | 3.16% (active) | -4.18% (active) | 15.2% | -52.9% (active) | 3.03% (active) | 40.9% | -34.9% (active) | -47.8% (active) | -19.9% (active) | -50.4% (active) | 15% | -30.6% (active) | -78.7% (active) | -49.7% (active) | 5.56% (active) | 
C[C@H](Nc1nc(NCCc2ccccc2)nc2ccccc12)c1ccccc1 | -80.4% (active) | -55.9% (active) |  | -75.3% (active) | -82.9% (active) | -33.2% (active) | -87.3% (active) | -93.7% (active) | -85.6% (active) | -43.9% (active) | -91.7% (active) |  | -90.5% (active) | -70.4% (active) | -95.8% (active) | -96.2% (active) | -76% (active) | -84.5% (active) | -81.1% (active)
Cc1cc2c(cc1Cl)C(=O)/C(=C/c1ccc(F)cc1)O2 | 84.3% |  | 93.7% | 105% | 65.8% | 103% | 89.8% | 119% | 118% | 77.6% | 100% | 90.1% | 95.7% | 117% | 98.9% | 85.9% | 106% | 96.8% | 
O=C(C1=CNC(=S)NC1c1ccc(O)cc1)c1cc2ccccc2oc1=O (centres undefined) | 95.7% | 106% | 91.4% | 108% | 90% | 101% | 109% | 102% | 110% | 90.9% | 108% | 105% | 109% | 97.5% | 98.8% | 91.9% | 107% | 96.4% | 
